For some of these results: Results with a measured potency or affinity are listed apart. Activity calls are given as the source filed them. Unless noted, how the calls were made is not given here.
Columns and labels:
[1] = antimalarial activity against Dd2 strain (AID 2302;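 active means growth inhibition above 50% at the single 2 µM test dose, taken to imply half-maximal potency below 2 µM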;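 further: 0% = DMSO untreated growth and 100% = chloroquine plus artemisinin killed control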); details: P. falciparum Dd2 in RBCs, LDH growth readout, 72 h; at 2 µM; hits give high values
[2] = human hepatoma cell viability loss – ATP luminescence, cytotoxicity control for P. falciparum antimalarial project, primary screen (AID 2303;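 active means inhibition above 50%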;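 further: 0% = DMSO wells and 100% = digitonin-killed cells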); details: HepG2 viability, 24-48 h, at 10 µM, hits give high values
[3] = molecular target: L-lactate dehydrogenase (Plasmodium falciparum (isolate CDC / Honduras)) (UniProt Q27743); assay: PfLDH activity inhibition – cell lysate, 3D7 strain, counter-screen for P. falciparum growth inhibition project (AID 2304);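 further: 0% = vehicle and 100% = reference inhibitor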; details: P. falciparum 3D7 crude extract, LDH APAD/NBT absorbance; at 2 µM; hits give high values
[4] = inhibition of 3D7 malaria parasite growth – strain 3D7 (AID 2306);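 further: 0% = DMSO wells and 100% = chloroquine plus artemisinin control wells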; details: P. falciparum 3D7 erythrocytic growth, LDH absorbance, 72 h; at 2 µM; hits give high values
[5] = molecular target: Calcium-dependent protein kinase 1 (Plasmodium falciparum (isolate 3D7)) (UniProt P62344); assay: PfCDPK1 kinase inhibitors, biochemical, TCAMS library (AID 1159585; cut-off not given, nearly all actives have IC50 up to about 0.98 µM;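 further: inhibitors leave more ATP so luminescence rises with inhibition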); details: recombinant PfCDPK1, Kinase-Glo ATP depletion luminescence
[6] = molecular target: Plasmodium falciparum protein kinase 6 (PK6, PF3D7_1337100) (UniProt Q8IDW1); assay: PfPK6 kinase inhibitors, biochemical, TCAMS library (AID 1159586); details: recombinant PfPK6, Kinase-Glo ATP depletion luminescence
[7] = molecular target: Protein kinase 7 (PK7), Plasmodium falciparum 3D7 (PF3D7_0213400) (UniProt Q7YTF7); assay: inhibition of Plasmodium PK7 catalytic activity – biochemical, TCAMS antimalarial set, Kinase-Glo luminescence (AID 1159587); details: recombinant PfPK7, Kinase-Glo ATP depletion luminescence
[8] = molecular target: Calcium-dependent protein kinase 4 (Plasmodium falciparum (isolate 3D7)) (UniProt Q8IBS5); assay: PfCDPK4 kinase inhibitors, biochemical, TCAMS library (AID 1159588; cut-off not given, nearly all actives have IC50 up to about 0.91 µM); details: recombinant PfCDPK4, Kinase-Glo ATP depletion luminescence
Chain of Calcium-dependent protein kinase 4 (Plasmodium falciparum (isolate 3D7)) (Q8IBS5 whole entry, looked up): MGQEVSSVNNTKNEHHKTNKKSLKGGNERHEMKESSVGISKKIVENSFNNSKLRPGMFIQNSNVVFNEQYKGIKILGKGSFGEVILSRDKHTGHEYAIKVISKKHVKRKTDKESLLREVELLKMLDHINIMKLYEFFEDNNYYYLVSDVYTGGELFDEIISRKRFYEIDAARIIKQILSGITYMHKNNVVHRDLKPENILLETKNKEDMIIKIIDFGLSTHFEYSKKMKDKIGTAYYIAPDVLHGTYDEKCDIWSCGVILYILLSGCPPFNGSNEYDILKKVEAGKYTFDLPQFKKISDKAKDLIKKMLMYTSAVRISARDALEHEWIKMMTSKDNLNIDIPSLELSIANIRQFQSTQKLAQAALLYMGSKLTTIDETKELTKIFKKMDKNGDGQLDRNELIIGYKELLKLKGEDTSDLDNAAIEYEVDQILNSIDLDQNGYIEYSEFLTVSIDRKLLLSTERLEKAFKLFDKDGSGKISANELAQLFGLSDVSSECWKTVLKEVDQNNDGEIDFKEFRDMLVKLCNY

Chain of L-lactate dehydrogenase (Plasmodium falciparum (isolate CDC / Honduras)) (Q27743 whole entry, looked up): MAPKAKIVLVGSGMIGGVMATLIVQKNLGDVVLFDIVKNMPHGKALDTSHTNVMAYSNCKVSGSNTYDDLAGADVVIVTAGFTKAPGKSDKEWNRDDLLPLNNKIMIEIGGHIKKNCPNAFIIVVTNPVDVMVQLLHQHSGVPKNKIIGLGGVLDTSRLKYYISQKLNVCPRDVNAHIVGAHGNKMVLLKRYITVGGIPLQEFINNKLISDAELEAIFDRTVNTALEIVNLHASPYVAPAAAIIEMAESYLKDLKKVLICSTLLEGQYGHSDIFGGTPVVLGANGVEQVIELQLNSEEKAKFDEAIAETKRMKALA
Chain of Protein kinase 7 (PK7), Plasmodium falciparum 3D7 (PF3D7_0213400) (Q7YTF7 1-343): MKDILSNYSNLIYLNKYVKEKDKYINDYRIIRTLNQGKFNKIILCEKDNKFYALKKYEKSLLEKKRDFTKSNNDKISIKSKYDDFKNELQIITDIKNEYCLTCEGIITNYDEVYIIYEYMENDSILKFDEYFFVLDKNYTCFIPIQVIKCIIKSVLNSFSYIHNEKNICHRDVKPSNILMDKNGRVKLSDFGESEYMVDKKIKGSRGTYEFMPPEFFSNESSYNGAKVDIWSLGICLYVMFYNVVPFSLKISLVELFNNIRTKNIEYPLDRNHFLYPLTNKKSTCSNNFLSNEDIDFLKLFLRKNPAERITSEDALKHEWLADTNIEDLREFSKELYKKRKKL
Chain of Plasmodium falciparum protein kinase 6 (PK6, PF3D7_1337100) (Q8IDW1 1-305): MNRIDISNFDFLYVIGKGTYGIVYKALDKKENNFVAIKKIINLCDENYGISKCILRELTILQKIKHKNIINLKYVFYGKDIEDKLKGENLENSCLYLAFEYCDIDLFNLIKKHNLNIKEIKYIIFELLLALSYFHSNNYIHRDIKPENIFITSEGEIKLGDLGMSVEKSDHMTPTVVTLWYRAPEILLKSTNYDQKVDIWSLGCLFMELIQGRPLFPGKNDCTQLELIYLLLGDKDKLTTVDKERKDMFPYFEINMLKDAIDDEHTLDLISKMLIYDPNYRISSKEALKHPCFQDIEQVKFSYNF
Chain of Calcium-dependent protein kinase 1 (Plasmodium falciparum (isolate 3D7)) (P62344 whole entry, looked up): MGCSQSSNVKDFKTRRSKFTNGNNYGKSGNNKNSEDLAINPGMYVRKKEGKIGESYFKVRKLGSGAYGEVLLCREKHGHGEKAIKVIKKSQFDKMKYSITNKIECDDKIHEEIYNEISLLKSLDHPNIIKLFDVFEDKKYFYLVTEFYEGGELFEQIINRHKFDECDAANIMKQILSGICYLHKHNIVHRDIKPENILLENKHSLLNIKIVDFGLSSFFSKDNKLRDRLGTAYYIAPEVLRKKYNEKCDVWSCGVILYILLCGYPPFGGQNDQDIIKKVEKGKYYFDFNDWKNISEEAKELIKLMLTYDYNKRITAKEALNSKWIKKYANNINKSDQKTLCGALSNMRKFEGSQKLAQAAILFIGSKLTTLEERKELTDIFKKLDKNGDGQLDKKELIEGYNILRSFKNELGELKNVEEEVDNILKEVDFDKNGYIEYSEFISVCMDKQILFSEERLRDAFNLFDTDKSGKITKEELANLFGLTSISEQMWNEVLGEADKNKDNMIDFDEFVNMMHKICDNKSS

COc1ccc(-c2nc(NC(=O)CSc3ccc([N+](=O)[O-])cc3)sc2C)cc1
active: growth inhibition [1] 100% | growth inhibition [4] 101%
inactive: inhibition [2] -6% | inhibition [3] -1% | outcome [5] | outcome [6] | outcome [7] | outcome [8]

CC1CCCCN1CCCNc1ncc2c(-c3ccc(NC(=O)Nc4cc(C(F)(F)F)ccc4F)c(F)c3)nn(C)c2n1 (stereo not drawn)
inactive: inhibition [2] 27% | inhibition [3] 2% | outcome [5] | outcome [6] | outcome [7] | outcome [8]
active: growth inhibition [1] 97% | growth inhibition [4] 101%

CS(=O)(=O)N1CC2(CCN(CCC(NC(=O)/C=C/c3ccccc3)c3ccc(Cl)c(Cl)c3)CC2)c2ccccc21 (stereo not drawn)
active: growth inhibition [1] 55% | growth inhibition [4] 97%
inactive: inhibition [2] 18% | inhibition [3] 2% | outcome [5] | outcome [6] | outcome [7] | outcome [8]

CN(C)CCCNc1ncnc2c1[nH]c1ccc(F)cc12
inactive: growth inhibition [1] -1% | inhibition [2] 14% | inhibition [3] 1% | outcome [5] | outcome [6] | outcome [7] | outcome [8]
active: growth inhibition [4] 100%

CC1CN=C(c2ccc(NC(=O)c3ccc(C(=O)Nc4ccc(C5=NCC(C)N5)cc4)cc3)cc2)N1 (stereo not drawn)
active: growth inhibition [1] 100% | growth inhibition [4] 99%
inactive: inhibition [2] 15% | inhibition [3] -7% | outcome [5] | outcome [6] | outcome [7] | outcome [8]

Cc1ccc(NC(=O)NC2CCN(c3ccnc4ccccc34)CC2)cc1
active: growth inhibition [1] 52% | growth inhibition [4] 97%
inactive: inhibition [2] 21% | inhibition [3] -6% | outcome [5] | outcome [6] | outcome [7] | outcome [8]

O=C(NC1CC1)c1ccc(Cn2c(SCc3cccc([N+](=O)[O-])c3)nc3ccccc3c2=O)cc1
inactive: inhibition [2] 12% | inhibition [3] 1% | outcome [5] | outcome [6] | outcome [7] | outcome [8]
active: growth inhibition [1] 65% | growth inhibition [4] 91%

CC(Cc1ccc(C(=O)Nc2ccc(CC(C)NCCc3cccc(Cl)c3)cc2)cc1)NCCc1ccc(C(F)(F)F)cc1 (stereo not drawn)
inactive: inhibition [3] -4% | outcome [5] | outcome [6] | outcome [7] | outcome [8]
active: growth inhibition [1] 88% | inhibition [2] 98% | growth inhibition [4] 101%

CC1(C)N=C(N)N=C(N)N1OCC=Cc1ccccc1
inactive: inhibition [3] -3% | outcome [5] | outcome [6] | outcome [7] | outcome [8]
active: growth inhibition [1] 96% | inhibition [2] 62% | growth inhibition [4] 94%

COc1ccc(OC)c(C=NNc2nc3ccccc3[nH]2)c1
inactive: growth inhibition [1] 28% | inhibition [2] -6% | inhibition [3] 7% | outcome [5] | outcome [6] | outcome [7] | outcome [8]
active: growth inhibition [4] 99%

O=C(Cn1c(SCc2cccc(F)c2F)cc(=O)c2ccccc21)N(CCCn1ccnc1)Cc1ccc(-c2ccc(C(F)(F)F)cc2)cc1
inactive: inhibition [2] 21% | inhibition [3] -5% | outcome [5] | outcome [6] | outcome [7] | outcome [8]
active: growth inhibition [1] 99% | growth inhibition [4] 99%

CCCNC(=O)c1cncc(-c2ccc(CNC3Cc4ccccc4C3)cc2)c1
inactive: growth inhibition [1] 21% | inhibition [2] 9% | inhibition [3] -8% | outcome [5] | outcome [6] | outcome [7] | outcome [8]
active: growth inhibition [4] 97%

COc1ccc(OCc2ccccn2)c(C2CCN(CCCCNC(=O)c3ccc(NC(=O)c4ccc(Cl)cc4)cc3)CC2)c1
inactive: inhibition [2] 18% | inhibition [3] 4% | outcome [5] | outcome [6] | outcome [7] | outcome [8]
active: growth inhibition [1] 71% | growth inhibition [4] 98%

Cc1nn(CC(O)Cn2c3ccc(Br)cc3c3cc(Br)ccc32)c(C)c1Br (stereo not drawn)
inactive: inhibition [2] 4% | inhibition [3] 1% | outcome [5] | outcome [6] | outcome [7] | outcome [8]
active: growth inhibition [1] 81% | growth inhibition [4] 98%

CCOC(=O)CCCc1cc(NC2CCN(C)CC2)nc(Nc2ccc(C)cc2)n1
inactive: growth inhibition [1] 12% | inhibition [2] 35% | inhibition [3] -2% | outcome [5] | outcome [6] | outcome [7] | outcome [8]
active: growth inhibition [4] 90%

Cc1cccc2[nH]c(-c3cccc(-c4ccc(NC(=O)C5CC(=O)Nc6ccccc65)cc4)c3)nc12 (stereo not drawn)
active: growth inhibition [1] 56% | growth inhibition [4] 87%
inactive: inhibition [2] 15% | inhibition [3] 3% | outcome [5] | outcome [6] | outcome [7] | outcome [8]

Clc1ccc(C2CCN(CCCOc3ccc4c(c3)CCNCC4)CC2)cc1
inactive: growth inhibition [1] 28% | inhibition [3] -8% | outcome [5] | outcome [6] | outcome [7] | outcome [8]
active: inhibition [2] 93% | growth inhibition [4] 98%

CC1(C)N=C(N)N=C(N)N1OCCCOc1ccccc1Cl
inactive: inhibition [3] 1% | outcome [5] | outcome [6] | outcome [7] | outcome [8]
active: growth inhibition [1] 94% | inhibition [2] 64% | growth inhibition [4] 96%

CCCc1cc(NCC)nc(Nc2ccc(C)cc2)n1
active: growth inhibition [4] 95%
inactive: growth inhibition [1] 16% | inhibition [2] 22% | inhibition [3] -1% | outcome [5] | outcome [6] | outcome [7] | outcome [8]

O=C(NC1CCCCC1)c1ccc(O)c(-c2cccc(C(F)(F)F)c2)c1
inactive: inhibition [2] 8% | inhibition [3] 0% | outcome [5] | outcome [6] | outcome [7] | outcome [8]
active: growth inhibition [1] 87% | growth inhibition [4] 97%

O=C(Cc1cccs1)NC(CCCN1CCC(Oc2cccc(Cl)c2)CC1)c1ccc(Cl)c(Cl)c1 (stereo not drawn)
inactive: inhibition [2] 39% | inhibition [3] 3% | outcome [5] | outcome [6] | outcome [7] | outcome [8]
active: growth inhibition [1] 70% | growth inhibition [4] 86%

COc1ccc(CNC(=O)c2cnc3c(O)cccc3c2Nc2cccc(NC(=O)c3ccc(Cl)c(Cl)c3)c2)cc1
active: growth inhibition [1] 89% | inhibition [2] 54% | growth inhibition [4] 96%
inactive: inhibition [3] 4% | outcome [5] | outcome [6] | outcome [7] | outcome [8]

COc1ccc(C2CC(c3ccccc3O)=NN2C(=O)c2ccco2)cc1OC (stereo not drawn)
inactive: inhibition [2] 11% | inhibition [3] 1% | outcome [5] | outcome [6] | outcome [7] | outcome [8]
active: growth inhibition [1] 68% | growth inhibition [4] 96%

COc1ccc(-c2ncnc(C(F)(F)F)c2-c2ccc(Cl)cc2)c(O)c1
active: growth inhibition [4] 100%
inactive: growth inhibition [1] 22% | inhibition [2] 1% | inhibition [3] -4% | outcome [5] | outcome [6] | outcome [7] | outcome [8]

COc1ccc(-c2cc(-c3nc4ccc(CN)cc4[nH]3)c(=O)n(C)c2)cc1OC
inactive: inhibition [2] -12% | inhibition [3] 4% | outcome [5] | outcome [6] | outcome [7] | outcome [8]
active: growth inhibition [1] 56% | growth inhibition [4] 85%

COc1cccc(-c2cnc(N)c(-c3nc4ccc(C(F)(F)F)cc4[nH]3)c2)c1
active: growth inhibition [4] 99%
inactive: growth inhibition [1] 30% | inhibition [2] 5% | inhibition [3] -4% | outcome [5] | outcome [6] | outcome [7] | outcome [8]

NC(N)=Nc1nccc(NCc2ccccc2)n1
active: inhibition [2] 95% | growth inhibition [4] 88%
inactive: growth inhibition [1] 48% | inhibition [3] -1% | outcome [5] | outcome [6] | outcome [7] | outcome [8]

COc1ccc2nc(C)cc(NCc3ccc4ccccc4c3)c2c1
active: growth inhibition [1] 75% | growth inhibition [4] 101%
inactive: inhibition [2] 21% | inhibition [3] -1% | outcome [5] | outcome [6] | outcome [7] | outcome [8]

Cc1cccc2[nH]c(-c3ccc(-c4cccc(CN5CCCC(O)C5)c4)s3)nc12 (stereo not drawn)
inactive: growth inhibition [1] 18% | inhibition [2] 13% | inhibition [3] 2% | outcome [5] | outcome [6] | outcome [7] | outcome [8]
active: growth inhibition [4] 95%

CCC(CN1C(=O)C(c2ccccc2)(c2ccccc2)N=C1N)c1ccccc1 (stereo not drawn)
inactive: inhibition [2] 11% | inhibition [3] -2% | outcome [5] | outcome [6] | outcome [7] | outcome [8]
active: growth inhibition [1] 98% | growth inhibition [4] 98%

CCCN(CCC)C(=S)N=Nc1c(O)[nH]c2ccccc12
active: growth inhibition [1] 86% | growth inhibition [4] 97%
inactive: inhibition [2] 28% | inhibition [3] -3% | outcome [5] | outcome [6] | outcome [7] | outcome [8]

O=[N+]([O-])c1cccc(Nc2cncc(-c3ccc(CO)cc3)c2)c1
inactive: inhibition [2] 16% | inhibition [3] -5% | outcome [5] | outcome [6] | outcome [7] | outcome [8]
active: growth inhibition [1] 96% | growth inhibition [4] 85%

Cc1cc(N[C@@H](Cc2ccccc2)C(=O)NCCc2ccccc2)nc(NCCOc2ccccc2)n1
inactive: growth inhibition [1] 14% | inhibition [2] 10% | inhibition [3] -3% | outcome [5] | outcome [6] | outcome [7] | outcome [8]
active: growth inhibition [4] 95%

COc1cc(NC(=O)CCCCCCCN2CCN(C)CC2)c2ncccc2c1
inactive: inhibition [2] 2% | inhibition [3] 1% | outcome [5] | outcome [6] | outcome [7] | outcome [8]
active: growth inhibition [1] 83% | growth inhibition [4] 95%

Cc1cc(NCCc2ccccc2)nc(/N=C(\N)Nc2cccc(Cl)c2)n1
active: growth inhibition [1] 100% | growth inhibition [4] 101%
inactive: inhibition [2] 24% | inhibition [3] 4% | outcome [5] | outcome [6] | outcome [7] | outcome [8]

CCc1cn2c3c(cc(C(=O)N[C@@H](Cc4ccccc4)[C@H](O)CNCCOC)cc13)N(C)S(=O)(=O)CC2
inactive: inhibition [2] 7% | inhibition [3] -9% | outcome [5] | outcome [6] | outcome [7] | outcome [8]
active: growth inhibition [1] 56% | growth inhibition [4] 98%

COc1cccc(NC(=O)Nc2ccc(-c3oc(C(=O)NCC(c4ccccc4)N(C)C)cc3-c3ccncc3)cc2)c1 (stereo not drawn)
active: growth inhibition [1] 99% | growth inhibition [4] 101%
inactive: inhibition [2] 6% | inhibition [3] 2% | outcome [5] | outcome [6] | outcome [7] | outcome [8]

CCOc1ccc2c(c1)N(C(=O)C=Cc1ccccc1)C(C)(C)c1ssc(=S)c1-2
inactive: inhibition [2] 3% | inhibition [3] -1% | outcome [5] | outcome [6] | outcome [7] | outcome [8]
active: growth inhibition [1] 77% | growth inhibition [4] 83%

Cc1cc(CNCC2CCC(CNCCCc3ccccc3)CC2)ccc1O (stereo not drawn)
active: growth inhibition [4] 101%
inactive: growth inhibition [1] 0% | inhibition [2] 25% | inhibition [3] 7% | outcome [5] | outcome [6] | outcome [7] | outcome [8]

O=C(c1ccc(O)c(-c2cc(Cl)cc(Cl)c2)c1)N1CCCC1
inactive: inhibition [2] 3% | inhibition [3] -6% | outcome [5] | outcome [6] | outcome [7] | outcome [8]
active: growth inhibition [1] 57% | growth inhibition [4] 90%

Clc1cnc2ccc3c(c2c1CCN1CCC(NCc2cc4c(cn2)OCCO4)CC1)OCCO3
inactive: growth inhibition [1] 18% | inhibition [2] 3% | inhibition [3] -2% | outcome [5] | outcome [6] | outcome [7] | outcome [8]
active: growth inhibition [4] 92%

Source: PubChem BioAssay
